The record followed here is article PMC5540273 (PLoS ONE, 2017).

Among the test systems are MST4; MTOR; MUSK; MYLK2; MYLK4; MYLK; MYO3A; MYO3B; NDR2; NEK10; NEK11; NEK1; NEK2; NEK3; NEK4; NEK5.
Common to all, as to conditions: concentration: 1 μM, replicates: in singlicate; n = 1
The test system of the next test is T1, MST1.
T1 construct: gene STK4

The subject of another test is T2, MST2.
T2 construct: gene STK3

In another test the test system is T3, MST3.
T3 construct: gene STK24

For a further test, the system named is T4, NDR1.
T4 construct: gene STK38
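Further: KINOMEscan kinase panel screen.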

Take `Cl.Nc1ncnc2occ(-c3ccc(NC(=O)Nc4cc(C(F)(F)F)ccc4F)cc3)c12` [SB-707548]: the “%Inh” value in the test with MST1 turned out to be 50%; in the test on MST2 it was 26%; in the test with MST3, 52%; in the test with MST4 it was 8%; in the test on MTOR, 16%; in the test with MUSK it was 100%. Moreover, the “%Inh” value in the test with MYLK2 is listed as 37%; with MYLK4, 26%; in the test with MYLK it was 21%; with MYO3A, 96.6%; in the test with MYO3B it was 57%; in the test on NDR1, 29%. Also, the “%Inh” value with NDR2 is given as 40%; in the test with NEK10, 1%; with NEK11, 0%; with NEK1, 40%; with NEK2, 37%; in the test with NEK3, 1%. Further, the “%Inh” value in the test on NEK4 was found to be 5%; with NEK5, 30%.

For `COc1cc2ncn(-c3cc(OCc4sccc4Cl)c(C(N)=O)s3)c2cc1OC` [GSK448459], the “%Inh” value in the test on MST1 worked out at 21%; with MST2, 68%; in the test on MST3, 0%; in the test with MST4, 0%; in the test on MTOR it was 11%; with MUSK, 7%. Further, the “%Inh” value in the test on MYLK2 was 31%; in the test with MYLK4, 72%; in the test on MYLK it was 37%; in the test with MYO3A it was 12%; with MYO3B it was 0%; in the test with NDR1, 0%. Further, the “%Inh” value in the test on NDR2 was 0%; with NEK10 it was 0%; in the test on NEK11, 0%; with NEK1, 13%; with NEK2, 97.1%; in the test with NEK3 it was 4%. The “%Inh” value in the test with NEK4 is given as 0%; in the test with NEK5 it was 11%.

Regarding `Cc1nnc(-c2ccc3ncc(-c4ccc(S(C)=O)cc4)n3c2)o1` (stereo not shown), the “%Inh” value in the test with MST1 is recorded as 0%; with MST2, 0%; in the test with MST3, 14%; with MST4, 0%; with MTOR it was 29%; with MUSK, 0%. Also, the “%Inh” value in the test on MYLK2 was determined as 8%; with MYLK4, 5%; with MYLK, 18%; in the test on MYO3A it was 0%; in the test with MYO3B, 0%; in the test on NDR1, 0%. Besides, the “%Inh” value was 0% with NDR2; 0% in the test on NEK10; 0% with NEK11; 0% with NEK1; 12% in the test on NEK2; 36% with NEK3. Moreover, the “%Inh” value in the test on NEK4 and with NEK5 was 0% each time.

Regarding `O=C(NCCNc1ccnc(Nc2ccc(F)cc2)n1)Nc1ccccc1F` [GSK1379880], the “%Inh” value turned out to be 0% in the test on MST1; 0% with MST2; 0% in the test on MST3; 0% in the test with MST4; 10% in the test with MTOR; 5% with MUSK. In addition, the “%Inh” value in the test on MYLK2 is recorded as 1%; with MYLK4, 0%; in the test on MYLK, 9%; in the test on MYO3A, 0%; in the test on MYO3B it was 0%; in the test on NDR1 it was 0%. Moreover, the “%Inh” value in the test on NDR2 was 0%; in the test on NEK10 it was 12%; with NEK11, 0%; in the test with NEK1 it was 0%; in the test with NEK2 it was 0%; with NEK3 it was 11%. Besides, the “%Inh” value in the test with NEK4 is recorded as 15%; in the test with NEK5, 0%.

Turning to `c1ccc(-c2n[nH]cc2-c2ccnc3ccccc23)nc1` [GW271431], the “%Inh” value was determined as 5% in the test on MST1; 13% with MST2; 2% with MST3; 0% with MST4; 9% with MTOR; 15% with MUSK. The “%Inh” value in the test with MYLK2 is 12%; in the test on MYLK4 it was 24%; with MYLK, 20%; in the test with MYO3A, 31%; in the test with MYO3B, 0%; with NDR1, 17%. In addition, the “%Inh” value in the test on NDR2 is given as 0%; in the test with NEK10 it was 8%; in the test on NEK11 it was 0%; with NEK1, 0%; in the test on NEK2, 2%; in the test with NEK3 it was 14%. The “%Inh” value in the test with NEK4 came out at 3%; with NEK5, 22%.

As to `CCc1ccnc(/C=C/c2n[nH]c3cc(Sc4ccccc4C(=O)NC)ccc23)c1`, the “%Inh” value amounted to 6% in the test on MST1; 36% in the test with MST2; 19% in the test on MST3; 4% with MST4; 12% in the test with MTOR; 0% in the test with MUSK. Moreover, the “%Inh” value in the test on MYLK2 was determined as 0%; in the test on MYLK4, 0%; in the test on MYLK, 0%; in the test with MYO3A it was 0%; with MYO3B, 0%; in the test with NDR1, 7%. The “%Inh” value worked out at 0% in the test with NDR2; 4% in the test with NEK10; 0% in the test with NEK11; 0% in the test on NEK1; 0% in the test on NEK2; 1% in the test with NEK3. For the same molecule, the “%Inh” value in the test on NEK4 and in the test with NEK5 was 0% throughout.

In the case of `CN1c2ccc(CNc3ccc(F)cc3)cc2-c2c(cnn2C)S1(=O)=O`, the “%Inh” value with MST1 amounted to 0%; in the test on MST2 it was 0%; in the test with MST3 it was 0%; with MST4, 0%; in the test with MTOR it was 24%; in the test with MUSK it was 0%. For the same molecule, the “%Inh” value in the test with MYLK2 is recorded as 0%; in the test with MYLK4, 0%; with MYLK it was 4%; with MYO3A, 0%; with MYO3B it was 0%; in the test with NDR1, 16%. For the same molecule, the “%Inh” value in the test on NDR2 stood at 0%; in the test on NEK10, 0%; with NEK11, 0%; in the test with NEK1 it was 1%; with NEK2, 0%; in the test on NEK3, 28%. Also, the “%Inh” value with NEK4 and with NEK5 was 0% throughout.

On to `Cc1ccc(C(=O)NCC(N)=O)cc1-n1c(C)cc(OCc2ccc(F)cc2F)c(Br)c1=O`, for which the “%Inh” value in the test on MST1 is 13%; in the test on MST2, 4%; in the test on MST3, 26%; in the test on MST4, 0%; with MTOR, 0%; with MUSK it was 0%. Further, the “%Inh” value in the test with MYLK2 is on record as 12%; in the test with MYLK4, 14%; with MYLK it was 7%; in the test on MYO3A, 14%; in the test with MYO3B, 15%; with NDR1 it was 24%. Besides, the “%Inh” value with NDR2 is on record as 13%; with NEK10 it was 0%; in the test with NEK11, 0%; in the test on NEK1 it was 0%; in the test with NEK2, 10%; in the test on NEK3 it was 29%. Moreover, the “%Inh” value in the test on NEK4 and with NEK5 was 0% in each case.
